ChEMBL document CHEMBL3988442, “University of Dundee, Small-Polar-MMV Screening Library” (2021)
Among all 48,000 compounds or so, about 13,000 (27%) showed an effect of 50% or more. This is one part of the list.

These compounds were tested on Wolbachia pipientis (assay: Anti-Wolbachia Cell-Based Screen). Settings: 5 µM.
Format: functional
Design: scale not given: in the data most compounds retested in dose-response had high values

| SMILES | Percent Effect [%] |
| --- | --- |
| CCc1sc(C(=O)Nc2cnn(CC(=O)NC3CC3)c2)cc1C | -4.419 |
| COc1ccc(CNC2CCCN(Cc3noc(C)n3)C2)cc1F (centres undefined) | -5.655 |
| CC(C)(C)[S+]([O-])CCNC(=O)c1csc(NC2CC2)n1 (centres undefined) | 7.627 |
| O=C(c1cccnc1)N1C[C@@H]2OCC(=O)N(Cc3cccnc3)[C@@H]2C1 | -21.42 |
| Cc1nnc(CN(C)C2CCN(Cc3nnc(C4CCC4)o3)C2)n1C (centres undefined) | 92.95 |
| CN1Cc2nc[nH]c2C[C@H]1C(=O)NC1CCCCC1 | 0.3029 |
| O=C(N[C@@H]1CN(c2ncccn2)[C@@H]2CCCO[C@@H]21)c1cnccn1 | -12.54 |
| Cl.O=C(c1ccoc1)N1CCC(NCc2ccccc2Cl)CC1 | -26.85 |
| COCCNC(=O)C1(c2ccccc2C)CCOCC1 | 3.195 |
| O=C1CCC2(CCCO2)CCN1Cc1noc(C2CCCC2)n1 (centres undefined) | 15.53 |
| O=C(c1cccs1)N1CCC2(CC1)CCN(S(=O)(=O)C1CC1)CC2 | 97.11 |
| O=C(C[C@@H]1COC[C@H]2CN(C(=O)c3cccnc3)C[C@@H]12)N1CCOCC1.O=C(O)C(F)(F)F | 132.5 |
| Cn1cc(CN2CCCn3cnc(COCc4ccco4)c3C2)cn1 | -8.432 |
| Cc1ccc(NC(=O)CN(C)C(=O)c2ccc(-n3cccc3)nc2)nc1 | -2.8 |
| Cc1ccc(Cl)c(CN2CCN(C)C(C(=O)O)C2)c1F (centres undefined) | 102.6 |
| Cc1nn(-c2ccccc2)c(C)c1CNC(=O)NC1CC1 | 9.435 |
| CNC(=O)C1CCN(C(=O)CCn2cccn2)CC1 | -8.925 |

| SMILES | Percent Effect [%] |
| --- | --- |
| CC(C)NC(=O)CCC(=O)N1CCC(c2noc3cc(F)ccc23)CC1 | 90.62 |
| CCOc1ccc2[nH]c(=O)c(CN3CCC(O)CC3)cc2c1 | -5.024 |
| COCC(=O)N1CCN(C)CC(Cc2cc(N(C)C)ncn2)C1 (centres undefined) | 95.35 |
| O=C(c1cc2c([nH]c1=O)CCC2)N1CCCC1c1ccccc1 (centres undefined) | -12.47 |
| CNS(=O)(=O)c1cccc(C(C)NCc2ccccc2OC)c1 (centres undefined) | -4.064 |
| CCc1c(C)sc(NC(=O)CN2CCN(CC)CC2)c1C(=O)OC | -10.89 |
| Cc1nc(-c2cc(F)c3c(c2)CC(CN)O3)c[nH]1 (centres undefined) | 4.344 |
| CC(C)(C)c1noc(-c2nc3c([nH]2)CCCNC3=O)n1 | 2.046 |
| Cc1nccc(N(C)Cc2ncc(-c3ccccc3C(=O)O)s2)n1 | 127.4 |
| O=c1cc(CN2CCCC2)nc2n1CCCN(CC1CC1)C2 | 112.4 |
| CN(C)c1ncc(-c2c(-c3ccccc3)ncn2C(CO)C(=O)O)cn1 (centres undefined) | -11.25 |
| CC(=O)N1CCc2nc(-c3ccccc3)nc(NC(C)C)c2CC1 | 96.01 |
| CCC(=O)c1cccc(S(=O)(=O)NC(C)C#N)c1 (centres undefined) | -8.003 |
| CNC(=O)[C@H]1C[C@@H]2CN(Cc3ccc(C)cc3)C[C@H]1O2.O=C(O)C(F)(F)F | 103.7 |
| O=C1CC2(CCCC2)C(=O)N1CC(O)COCc1ccccc1F (centres undefined) | -41.58 |
| Cc1cccc(CN2CCC3(CCCN(C(=O)N4CCCC4)C3)C2=O)n1.O=C(O)C(F)(F)F (centres undefined) | -13.65 |
| CC(=O)c1ccc(OCC(=O)NS(=O)(=O)c2ccc(Cl)s2)cc1 | 1.494 |
